For eleven substances, GI50 results are on record in ChEMBL document CHEMBL1201862, “PubChem BioAssay data set” (2004).

The whole screen tested about 58,000 sequences, of which about 4,000 (6.9%) were called active. The calls are words filed in the database; no cut-off is given here. A selection follows. Potency and affinity values are given separately.

By GI50 is commonly meant the concentration giving 50% growth inhibition.

This experiment deals with HCT-15.
“cis-Bis[[(trimethylsilyl)methyl]amino]tetrachloroplatinum(IV), CHEMBL2146191” displayed a GI50 of 3.42 µM. Turning to “[Bis(aminomethyl)tetramethylenesilane]dichloropaltinum(II), CHEMBL2146205”, it took 20.5 µM to inhibit growth by half (GI50). Substance “[Bis(aminomethyl)dimethylsilane]tetrachloroplatinum(IV), CHEMBL2146190” registered a GI50 of 8.45 µM.

Consider CISPLATIN, CHEMBL11359, for which the GI50 was 7.21 µM. As to “[Bis(aminomethyl)dimethylsilane]dichloroplatinum (II), CHEMBL2146201”, the GI50 worked out at 27.5 µM. “[Bis(aminomethyl)tetramethylenesilane]tetrachloropaltinum(IV), CHEMBL2146189” yielded a 50% growth inhibitory concentration (GI50) of 3.62 µM. This GI50 lies about 7.6-fold lower than the previous one. As to “mu-(1,7-nanodiamine-N,N')bis-(cis-aminedichloroplatimum (II)), CHEMBL2146215”, the 50% growth inhibitory concentration (GI50) was determined as 37.1 µM. The substance “[Bis(aminomethyl)pentamethylenesilane]dichloropaltinum(II), CHEMBL2146202” yielded a GI50 of 5.21 µM. This GI50 is about 7.1-fold lower than that of the substance before. On to “[Bis(aminomethyl)diethylsilane]tetrachloroplatinum(IV), CHEMBL2146203”, for which it took 2.45 µM to inhibit growth by half (GI50).

“[Bis(aminomethyl)pentamethylenesilane]tetrachloropaltinum(IV), CHEMBL2146204” came in with a GI50 of 0.953 µM. “[Bis(aminomethyl)ethylmethylsilane]tetrachloroplatinum(IV), CHEMBL2146192”: the GI50 worked out at 3.5 µM.
